Results: PubChem BioAssay (NCATS)
Records with an inconclusive call do not appear. The source made the active and inactive calls. Unless noted, the call rests on the fitted dose curve; in most records, active means well fitted curve in the direction sought with a large enough effect; inconclusive means small, poorly fitted or top-dose-only effect, or another doubt; inactive means no such curve, though single readings can be large; an effect the other way counts as inactive or inconclusive.

Columns and labels:
[1] = qHTS Screen of the MIPE 4.0 Collection Against Ewings Sarcoma (TC32) (AID 1259256); further: nearly all actives have a fitted effect of over 45% in size; further: potency means the concentration at half of the fitted maximal effect
Outline: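 After a 4 h attachment period in RPMI/5% FBS, cells were pin-dosed with test compounds; DMSO served as negative and 9.2 uM bortezomib (final) as positive control. Luminescent CellTiter-Glo signal at 48 h defined viability.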

[2] = P-glycoprotein substrates identified in KB-8-5-11 adenocarcinoma cell line, qHTS therapeutic library screen (AID 1346987); further: nearly all actives have a fitted effect of over 65% in size; further: potency means the concentration at half of the fitted maximal effect
Outline: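 Luminescence from CellTiter-Glo, read 5 min after addition, quantified survival of KB-8-5-11 (P-gp-overexpressing) cells exposed to compounds for 72 h. AC50 was derived from concentration-response curves.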

[3] = Natriuretic polypeptide receptor (hNpr1) antagonism - Pilot counterscreen GloSensor control cell line (AID 1347045; calls by dose curve; further: potency means the concentration at half of the fitted maximal effect)
Outline: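 Cells were first seeded and incubated overnight at 37C, then loaded with 2% GloSensor substrate for 2 h. Compounds were added for 30 min at room temperature, followed by a baseline read, 50 uM SNP and a final read after 20 min.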

[4] = biological target: Atrial natriuretic peptide receptor 1 (Homo sapiens) (UniProt P16066); experiment: Natriuretic polypeptide receptor (hNpr1) antagonism - Pilot screen (AID 1347049; calls by dose curve;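 further: HEK293 cells with hNpr1 and GloSensor cGMP luciferase stimulated by 0.1 nM hNppA; agonist-evoked cGMP luminescence read 20 min after hNppA addition; series mostly up to about 58 µM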)
Outline: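 Receptor antagonism read as cGMP-dependent luminescence in hNpr1/pGS-40F HEK293 cells: pre-read after 30 min compound exposure, post-read 20 min after hNppA agonist at 0.1 nM final, all at room temperature, protected from light; A-71915 titration as control.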

[5] = biological target: Atrial natriuretic peptide receptor 2 (Homo sapiens) (UniProt P20594); experiment: Natriuretic polypeptide receptor (hNpr2) antagonism - Pilot subtype selectivity assay (AID 1347050; calls by dose curve)
Outline: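 Antagonist mode: compounds (LOPAC1280, seven 1:5 dilutions) added 30 min before 1 nM hNppC stimulation of hNpr2-HEK293 cGMP-sensor cells; luminescence read before and 20 min after agonist at ambient temperature.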

[6] = NS1 protein of Zika virus - qHTS assay to identify small molecule inhibitors in human HEK 293 cells (AID 1347053); further: nearly all actives have a fitted effect of over 55% in size; further: potency means the concentration at half of the fitted maximal effect
Outline: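 Readout was TR-FRET using paired anti-NS1 antibodies after 24 h infection of HEK 293 cells with ZIKV MR766 (MOI = 0.5). Compound preceded virus by 1 h; reduced signal reflects lower NS1 expression.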

[7] = biological target: T1, Tyrosine-protein phosphatase non-receptor type substrate 1 (Homo sapiens) + Leukocyte surface antigen CD47 (Homo sapiens) (UniProt P78324+Q08722); experiment: CD47-SIRPalpha protein protein interaction - LANCE assay qHTS validation (AID 1347057; active means well fitted curve in the direction sought with a large enough effect in the signal ratio, with a control signal flat, not every such curve was filed as active; the % refers to the signal ratio; further: series mostly up to about 38 µM)
Outline: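 Inhibition of soluble CD47/SIRPalpha ectodomain association by titrated compounds, measured as 665/615 nm time-resolved FRET ratio after sequential 30 min room-temperature incubations.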

[8] = biological target: T1, Tyrosine-protein phosphatase non-receptor type substrate 1 (Homo sapiens) + Leukocyte surface antigen CD47 (Homo sapiens); experiment: CD47-SIRPalpha protein protein interaction - Alpha assay qHTS validation (AID 1347059);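 further: bead proximity luminescence from CD47 binding SIRPalpha after compound preincubation with SIRPalpha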
Outline: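 AlphaScreen signal between CD47-His (12.5 nM) and biotin-SIRPalpha (25 nM) soluble extracellular domains, bead-captured via Ni-NTA and streptavidin. Compounds, in 7-point titrations, met SIRPalpha 30 min before CD47; PBS pH 7.4 with 0.05% IGEPAL.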

[9] = biological target: Parathyroid hormone/parathyroid hormone-related peptide receptor (Homo sapiens) (UniProt Q03431); experiment: qHTS for PTHR1 Agonists: Optimization Screen against the NCGC LOPAC library (AID 1347079);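 further: GloSensor cAMP luminescence in HEK-293 GP2 cells expressing human PTHR1 with IBMX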
Outline: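 HEK-293 GP2 cells, PTHR1 + GloSensor cAMP; 3000 cells/well, o/n. Luciferin + IBMX 0.5mM each (stock), 1 hr 37C. Cpd titration, 1 hr 37C. Lum after 15 min RT. Ctrl M-PTH(1-15) top 10uM.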

[10] = P-glycoprotein substrates identified in KB-3-1 adenocarcinoma cell line, qHTS therapeutic library screen (AID 1346986); further: nearly all actives have a fitted effect of over 60% in size;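 further: potency means the concentration at half of the fitted maximal effect; potency is for cytotoxicity meaning loss of cell viability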
Outline: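 Viability read by CellTiter-Glo after 72 h compound exposure in dose-response of KB-3-1 and KB-8-5-11 (P-gp-high) cells. Hits needed AC50 < 10 uM, >50% maximum response and curve class -1.1 to -2.4. Cherry-picks retested ± tariquidar, including pcDNA/MDR-19 HEK-293 pair.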

[11] = qHTS for Inhibitors of the Functional Ribonucleoprotein Complex (vRNP) of Lassa (LASV) Arenavirus: LASV Primary Screen - GLuc reporter signal (AID 1347082; calls by dose curve; tested in HEK293 reporter line; further: nearly all actives have a fitted effect of over 60% in size; further: potency means the concentration at half of the fitted maximal effect)
[12] = qHTS assay to identify small molecule inhibitors of chordoma cells - UCH-1 (AID 1259355); further: nearly all actives have a fitted effect of over 55% in size
Outline: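 800 cells/well, overnight attach; compounds pinned at 15 concs, then auranofin/camptothecin/doxorubicin/rubitecan/topotecan combo added; 48hr 37 C, 5% CO2; CellTiter-Glo, 30min RT, luminescence.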

[13] = qHTS assay to identify small molecule inhibitors of chordoma cells - UCH-2 (AID 1259356); further: series mostly up to about 46 µM
[14] = Identifying Small Molecule Inhibitors of Pancreatic Cancer Stem Cells (A2780, Spheroid) (AID 1259357); settings: Potency: A2780 spheroid viability;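 further: spheroids pre-formed over 14 days in stem cell medium on hydrogel; compound exposure lasted 48 h before the ATP luminescence read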
Outline: (§1)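 Adherent (2D) versus sphere (3D) formats; spheres generated 14 d in SCM beforehand. Compound transferred by pin tool after 4 h, 48 h incubation, CellTiter-Glo endpoint.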

[15] = Identifying Small Molecule Inhibitors of Pancreatic Cancer Stem Cells (SN12C, Adherent) (AID 1259358);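 further: cell survival measured after 48 h of compound exposure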
Outline: as §1

[16] = Identifying Small Molecule Inhibitors of Pancreatic Cancer Stem Cells (SN12C, Spheroid) (AID 1259360); settings: Potency: SN12C spheroid viability
Outline: as §1

[17] = Identifying Small Molecule Inhibitors of Pancreatic Cancer Stem Cells (Panc1, Adherent) (AID 1259362); settings: Potency: viability;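 further: compound exposure lasted 48 h before the viability read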
Outline: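 Endpoint: ATP-based luminescence, 48 h drug exposure. Bortezomib at 9.2 uM final as full-kill control; DMSO vehicle as negative control; activity normalized between vehicle and cell-free wells.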

[18] = biological target: T1, Tyrosine-protein phosphatase non-receptor type substrate 1 (Homo sapiens) + Leukocyte surface antigen CD47 (Homo sapiens); experiment: CD47-SIRPalpha protein protein interaction - HTRF assay qHTS validation (AID 1347058; active means well fitted curve in the direction sought with a large enough effect in the signal ratio, not every such curve was filed as active; the % refers to the signal ratio; further: series mostly up to about 38 µM)
Outline: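 Soluble extracellular domains (6His-CD47, Avi-tag-biotinylated SIRPalpha) in PBS pH 7.4 with 0.05% IGEPAL CA-630. Compounds were preincubated 30 min at RT with CD47 and anti-His-Eu, then SIRPalpha and SAV-XL665 were added. TR-FRET 665/615 ratio.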

Measured: Potency

Chain of Atrial natriuretic peptide receptor 1 (Homo sapiens) (P16066 whole entry, looked up): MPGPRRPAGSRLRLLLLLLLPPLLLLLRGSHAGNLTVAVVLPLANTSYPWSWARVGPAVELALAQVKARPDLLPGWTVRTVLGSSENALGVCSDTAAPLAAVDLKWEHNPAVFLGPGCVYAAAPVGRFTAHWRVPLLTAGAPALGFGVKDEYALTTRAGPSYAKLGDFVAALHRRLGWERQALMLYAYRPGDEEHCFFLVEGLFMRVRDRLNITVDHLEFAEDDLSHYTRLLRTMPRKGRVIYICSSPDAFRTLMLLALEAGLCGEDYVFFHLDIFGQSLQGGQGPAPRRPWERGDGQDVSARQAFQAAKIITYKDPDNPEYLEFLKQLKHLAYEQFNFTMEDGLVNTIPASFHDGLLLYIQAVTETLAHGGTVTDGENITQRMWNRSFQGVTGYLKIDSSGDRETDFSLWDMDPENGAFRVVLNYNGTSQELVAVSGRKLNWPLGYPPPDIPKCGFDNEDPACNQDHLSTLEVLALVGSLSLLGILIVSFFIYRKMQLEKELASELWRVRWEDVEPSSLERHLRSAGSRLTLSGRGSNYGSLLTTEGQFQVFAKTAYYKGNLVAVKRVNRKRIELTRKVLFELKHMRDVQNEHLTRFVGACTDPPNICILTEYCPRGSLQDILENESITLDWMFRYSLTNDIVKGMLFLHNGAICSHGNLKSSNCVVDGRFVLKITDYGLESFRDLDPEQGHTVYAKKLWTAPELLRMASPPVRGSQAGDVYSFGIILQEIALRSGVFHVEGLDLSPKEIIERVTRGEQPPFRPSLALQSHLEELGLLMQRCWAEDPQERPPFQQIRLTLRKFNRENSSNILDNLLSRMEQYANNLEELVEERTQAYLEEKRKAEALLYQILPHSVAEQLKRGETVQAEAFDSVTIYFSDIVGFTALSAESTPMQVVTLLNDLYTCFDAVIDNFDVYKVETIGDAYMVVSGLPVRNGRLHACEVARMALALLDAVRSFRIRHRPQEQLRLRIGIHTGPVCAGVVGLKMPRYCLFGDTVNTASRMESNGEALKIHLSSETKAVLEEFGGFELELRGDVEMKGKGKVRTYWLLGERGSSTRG
Chain of Atrial natriuretic peptide receptor 2 (Homo sapiens) (P20594 whole entry, looked up): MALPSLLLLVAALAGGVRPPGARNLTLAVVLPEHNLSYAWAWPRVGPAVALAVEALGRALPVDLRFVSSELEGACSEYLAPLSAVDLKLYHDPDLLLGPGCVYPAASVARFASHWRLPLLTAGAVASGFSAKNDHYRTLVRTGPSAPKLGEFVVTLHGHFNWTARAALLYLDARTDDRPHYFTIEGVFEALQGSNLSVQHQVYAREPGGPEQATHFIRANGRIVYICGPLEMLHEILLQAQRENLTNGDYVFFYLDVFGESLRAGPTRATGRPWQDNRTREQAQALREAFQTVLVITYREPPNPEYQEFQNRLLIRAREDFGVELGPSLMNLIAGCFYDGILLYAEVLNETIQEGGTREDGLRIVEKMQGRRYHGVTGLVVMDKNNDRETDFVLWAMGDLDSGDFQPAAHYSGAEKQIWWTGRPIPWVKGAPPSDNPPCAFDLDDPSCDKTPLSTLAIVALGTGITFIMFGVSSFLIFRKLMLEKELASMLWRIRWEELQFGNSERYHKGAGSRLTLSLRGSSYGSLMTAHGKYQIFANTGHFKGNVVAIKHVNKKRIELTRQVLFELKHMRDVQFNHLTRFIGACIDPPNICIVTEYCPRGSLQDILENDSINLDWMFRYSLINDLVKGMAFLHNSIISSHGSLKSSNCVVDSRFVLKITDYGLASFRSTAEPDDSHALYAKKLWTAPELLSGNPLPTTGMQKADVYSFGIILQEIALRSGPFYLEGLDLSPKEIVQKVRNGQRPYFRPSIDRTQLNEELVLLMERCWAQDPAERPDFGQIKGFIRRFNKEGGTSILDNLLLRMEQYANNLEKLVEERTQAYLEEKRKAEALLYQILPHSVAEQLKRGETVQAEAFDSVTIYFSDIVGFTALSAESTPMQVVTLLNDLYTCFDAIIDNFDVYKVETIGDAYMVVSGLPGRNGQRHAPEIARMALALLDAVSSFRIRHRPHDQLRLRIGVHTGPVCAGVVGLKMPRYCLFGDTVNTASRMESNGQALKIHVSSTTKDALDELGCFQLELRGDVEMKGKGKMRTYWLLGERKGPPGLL
T1 sequence (P78324 whole entry, looked up, the tested form may be a part): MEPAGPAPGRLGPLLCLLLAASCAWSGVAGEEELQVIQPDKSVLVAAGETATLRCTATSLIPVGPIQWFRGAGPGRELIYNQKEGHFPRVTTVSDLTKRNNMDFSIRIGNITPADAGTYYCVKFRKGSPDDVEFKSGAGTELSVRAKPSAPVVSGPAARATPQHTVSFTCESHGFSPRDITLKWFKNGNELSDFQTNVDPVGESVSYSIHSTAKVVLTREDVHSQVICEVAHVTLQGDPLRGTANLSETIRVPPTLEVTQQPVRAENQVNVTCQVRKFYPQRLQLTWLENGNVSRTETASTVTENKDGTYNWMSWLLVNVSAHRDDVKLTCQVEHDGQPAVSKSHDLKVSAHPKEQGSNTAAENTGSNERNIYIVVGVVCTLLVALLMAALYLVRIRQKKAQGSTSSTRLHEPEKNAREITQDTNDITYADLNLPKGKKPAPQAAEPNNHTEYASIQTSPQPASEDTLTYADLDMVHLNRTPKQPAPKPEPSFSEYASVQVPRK
T1 sequence (Q08722 whole entry, looked up, the tested form may be a part): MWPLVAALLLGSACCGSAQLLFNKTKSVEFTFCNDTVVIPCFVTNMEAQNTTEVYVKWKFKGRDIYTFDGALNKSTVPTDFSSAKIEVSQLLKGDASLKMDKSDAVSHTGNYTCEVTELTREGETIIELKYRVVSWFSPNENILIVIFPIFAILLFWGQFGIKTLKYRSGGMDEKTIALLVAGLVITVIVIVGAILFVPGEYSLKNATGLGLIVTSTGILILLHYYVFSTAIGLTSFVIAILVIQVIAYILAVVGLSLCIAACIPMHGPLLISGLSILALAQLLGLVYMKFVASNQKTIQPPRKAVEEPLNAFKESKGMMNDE
Chain of Parathyroid hormone/parathyroid hormone-related peptide receptor (Homo sapiens) (Q03431 whole entry, looked up): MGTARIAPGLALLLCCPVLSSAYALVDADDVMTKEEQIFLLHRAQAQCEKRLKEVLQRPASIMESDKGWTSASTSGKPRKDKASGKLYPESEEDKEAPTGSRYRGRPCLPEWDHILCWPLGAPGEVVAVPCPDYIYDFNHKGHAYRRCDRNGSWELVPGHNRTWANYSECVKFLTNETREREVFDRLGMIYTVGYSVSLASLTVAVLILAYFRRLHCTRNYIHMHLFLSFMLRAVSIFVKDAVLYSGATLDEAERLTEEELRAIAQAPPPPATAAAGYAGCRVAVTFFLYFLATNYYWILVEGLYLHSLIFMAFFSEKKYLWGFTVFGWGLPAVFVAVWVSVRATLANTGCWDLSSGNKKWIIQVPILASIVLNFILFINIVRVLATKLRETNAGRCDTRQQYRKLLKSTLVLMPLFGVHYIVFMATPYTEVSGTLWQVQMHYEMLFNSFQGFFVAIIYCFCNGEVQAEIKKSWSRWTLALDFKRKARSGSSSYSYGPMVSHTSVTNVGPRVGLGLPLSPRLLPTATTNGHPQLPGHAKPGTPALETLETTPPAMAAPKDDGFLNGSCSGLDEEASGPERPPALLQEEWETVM

COC(=O)[C@@H](N)CCCN=C(N)N[N+](=O)[O-]
inactive: [1] | [2] | [3] | [4] | [5] | [6] | [7] | [8] | [9]

COC1=C[C@@H]2[C@@H]3Cc4ccc(OC)c(O)c4[C@]2(CCN3C)CC1=O
inactive: [10] | [2] | [6]
active: [1] 2.96 µM | [11] 19.3 µM

CN(C)[C@@H]1C(=O)C(C(N)=O)=C(O)[C@@]2(O)C(=O)C3=C(O)c4c(O)cccc4[C@@](C)(O)[C@H]3[C@H](O)[C@@H]12
inactive: [1] | [12] | [13] | [2] | [6] | [11]

CC(C)(C)c1cc(C=C(C#N)C#N)cc(Br)c1O
inactive: [11]
active: [1] 26.4 µM | [10] 20.6 µM

NC1=NC(=O)N2CC12 (stereo not given)
inactive: [1] | [12] | [13] | [2] | [6] | [11]

CC=C(C)C(=O)O[C@H]1C(C)=C2[C@@H]3OC(=O)[C@@](C)(O)[C@@]3(O)[C@@H](OC(=O)CCC)C[C@](C)(OC(C)=O)[C@@H]2[C@@H]1OC(=O)CCCCCCC
active: [1] 0.0418 µM | [2] 1.87 µM | [6] 0.332 µM

CN1[C@H]2CC(O)C[C@H]1[C@H]1O[C@H]12 (stereo not given in full)
active: [1] 23.5 µM

CCC(=O)OC1CCC2C3CCC4=CC(=O)CC[C@@]4(C)C3CC[C@]12C (stereo not given in full)
inactive: [1] | [10] | [6] | [11]

O=C(N[C@H]1CN2CCC1CC2)c1ccc(Cl)cc1
active: [1] 14.8 µM
not listed: [12] | [13] | [14] | [15] | [16] | [17] | [18]
inactive: all other assays above

C[C@@H]1[C@H](O)[C@@H](C)C=CC=CCCC=CC=CC=CC=C[C@H](O[C@H]2O[C@@H](C)[C@H](O)[C@@H](N)[C@@H]2O)CC2O[C@](O)(C[C@@H](O)[C@H](O)CC[C@@H](O)C[C@@H](O)C[C@@H](O)CC(=O)O[C@H]1C)C[C@H](O)[C@H]2C(=O)O
inactive: [1] | [10] | [2] | [6] | [11]

CC(O)=C(C#N)C(=O)Nc1cc(Br)ccc1Br
active: [1] 20.9 µM
inactive: [10] | [2] | [6] | [11]

O=C(Oc1ccc([N+](=O)[O-])cc1)N1CCC(C(O)(c2ccc3c(c2)OCO3)c2ccc3c(c2)OCO3)CC1
inactive: [1] | [14] | [15] | [16] | [17] | [2] | [11]

CCOC(=O)c1c(C(C#N)=CN)c2ccc(Cl)c(Cl)c2n1C
inactive: [1] | [2]

Oc1ccc2c3c1O[C@H]1c4[nH]c5c(c4C[C@@]4(O)[C@@H](C2)N(CC2CC2)CC[C@]314)C[C@@]1(O)[C@H]2Cc3ccc(O)c4c3[C@@]1(CCN2CC1CC1)[C@H]5O4
not listed: [12] | [13] | [14] | [15] | [16] | [17] | [18]
inactive: all other assays above

CC1=C(O)C(=O)C=C2C1=CC=C1[C@@]2(C)CC[C@@]2(C)[C@@H]3C[C@](C)(C(=O)O)CC[C@]3(C)CC[C@]12C
active: [1] 0.833 µM | [2] 2.96 µM | [6] 2.96 µM

Cc1ccccc1-n1c(Cn2ncc3c(N)ncnc32)nc2cccc(C)c2c1=O
active: [1] 11.8 µM
inactive: [10] | [2] | [6]

NC1CC1c1ccccc1 (stereo not given)
not listed: [10] | [12] | [13] | [14] | [15] | [16] | [17]
inactive: all other assays above

CC(C)(O)C=CC(=O)[C@](C)(O)[C@H]1[C@H](O)C[C@]2(C)[C@@H]3CC=C4[C@@H](C=C(O)C(=O)C4(C)C)[C@]3(C)C(=O)C[C@@]12C
active: [1] 0.0418 µM | [2] 0.118 µM | [6] 3.32 µM

O=C(Oc1ccc([N+](=O)[O-])cc1)N1CCN(Cc2cccc(Oc3ccccc3)c2)CC1
inactive: [1] | [2] | [6]

O=c1[nH]c2ccccc2n1C1CCN(Cc2ccc(-c3[nH]c4cc5ncnc5cc4nc3-c3ccccc3)cc2)CC1
active: [1] 20.9 µM | [6] 18.7 µM
inactive: [10] | [2]

c1cc2c(cc1[C@H]1OC[C@H]3[C@H]1CO[C@H]3c1ccc3c(c1)OCO3)OCO2
inactive: [1] | [2] | [6]

c1ccc(CCCN2CCN(CCOC(c3ccccc3)c3ccccc3)CC2)cc1
active: [1] 20.9 µM | [2] 18.7 µM | [3] 26.1 µM
inactive: [4] | [5] | [6] | [7] | [18] | [8] | [9] | [11]
